Test systems include SK-MEL-2 melanoma; EKVX NSCLC; SN12C renal; UO-31 renal; TK-10 renal; ACHN renal; CAKI-1 renal; A498 renal; CCRF-CEM leukemia; MOLT-4 leukemia; SR leukemia; RPMI-8226 leukemia; OVCAR-8 ovarian; OVCAR-4 ovarian; SK-OV-3 ovarian; IGROV1 ovarian; OVCAR-3 ovarian; HS 578T breast; NCI/ADR-RES ovarian; OVCAR-5 ovarian.
Common to all, as to experiment: NCI-60 one-dose screen, 48 h (100 = growth as untreated, 0 = no growth, -100 = all killed)
Common to all, as to conditions: 10 µM unless noted

This is part of a sample that, as a whole, favours compounds with a hit. Of some 83,000 tested, about 20% had one in any assay.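 Single-concentration screen, 48 h exposure, 96-well plates. Endpoint: percent growth. Below 10 = active.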 Unmarked numbers belong to inactive results. Activity calls are given as the source filed them.

As for `CSc1nc2sc3c(c2c(=O)n1-c1ccc(C(C)C)cc1)CCC(=O)C3`, the growth in the assay on SK-MEL-2 melanoma is 63.8%; in the assay on EKVX NSCLC, 23.1%; with SN12C renal, 6.68% (active); in the assay with UO-31 renal, -67.2% (active); in the assay on TK-10 renal, 7.34% (active); in the assay with ACHN renal it was -19.9% (active). Also, the growth with CAKI-1 renal is -9.77% (active); in the assay with A498 renal it was 96.3%; in the assay with CCRF-CEM leukemia, -11.8% (active); in the assay on MOLT-4 leukemia it was -12.6% (active); in the assay with SR leukemia, -11.7% (active); in the assay on RPMI-8226 leukemia, -29.9% (active). The growth in the assay with OVCAR-8 ovarian is 4.63% (active); with OVCAR-4 ovarian, 14.5%; with SK-OV-3 ovarian, 35.6%; in the assay with IGROV1 ovarian, -6.1% (active); in the assay on OVCAR-3 ovarian, -27.4% (active); with HS 578T breast, 2.67% (active). Also, in the assay on NCI/ADR-RES ovarian, the growth is -11.1% (active).
On to `COC1/C=C\OC2(C)Oc3c(C)c(O)c4c(O)c(c(CN(C)CCO)c(O)c4c3C2=O)NC(=O)/C(C)=C\C=C/C(C)C(O)C(C)C(O)C(C)C(OC(C)=O)C1C` (stereo unspecified), for which the growth is 105% in the assay with SK-MEL-2 melanoma; 95.1% with EKVX NSCLC; 105% with SN12C renal; 80.3% in the assay with UO-31 renal; 114% with TK-10 renal; 103% in the assay on ACHN renal. The growth with CAKI-1 renal was 68.5%; in the assay on A498 renal, 115%; in the assay with CCRF-CEM leukemia, 98.3%; in the assay on MOLT-4 leukemia, 112%; with SR leukemia, 91.2%; in the assay with RPMI-8226 leukemia, 86.4%. Also, the growth with OVCAR-8 ovarian is 90.7%; in the assay on OVCAR-5 ovarian it was 91.7%; in the assay with OVCAR-4 ovarian, 84.5%; in the assay on SK-OV-3 ovarian, 96.6%; with IGROV1 ovarian it was 95.9%; with HS 578T breast, 104%. Moreover, the growth in the assay on NCI/ADR-RES ovarian was 103%.
As for `O=[N+]([O-])c1cccc(-c2nc3sccn3c2-c2ccnc(NCCCNS(=O)(=O)c3cccc(F)c3)n2)c1`, the growth in the assay with SK-MEL-2 melanoma is -29.2% (active); with EKVX NSCLC, 19.1%; in the assay on SN12C renal, 18.7%; with UO-31 renal it was -11.6% (active); with TK-10 renal, 52.9%; in the assay with ACHN renal, 6.36% (active). In addition, the growth in the assay with CAKI-1 renal was 10%; in the assay with A498 renal, 33.7%; in the assay on CCRF-CEM leukemia, 3.04% (active); in the assay on MOLT-4 leukemia it was -34.4% (active); in the assay with SR leukemia it was 13.2%; with RPMI-8226 leukemia, -32.5% (active). In addition, the growth in the assay on OVCAR-8 ovarian is -5.3% (active); in the assay on OVCAR-5 ovarian it was 66.2%; in the assay with OVCAR-4 ovarian, -12.2% (active); with IGROV1 ovarian it was 3.18% (active); in the assay on OVCAR-3 ovarian it was -2.65% (active); with HS 578T breast, 31.2%. For the same molecule, in the assay with NCI/ADR-RES ovarian, the growth was -20.8% (active).
For the molecule `Cc1cc(N/N=C/c2nc(-c3ccc(Cl)cc3)oc2C)c2cc(Br)ccc2n1`, the growth with SK-MEL-2 melanoma was 108%; in the assay on EKVX NSCLC it was 86.4%; with SN12C renal it was 20.5%; in the assay on UO-31 renal, 55.9%; in the assay with TK-10 renal it was 25.2%; with ACHN renal it was 75.8%. Further, the growth is 90% in the assay with CAKI-1 renal; 92.6% with A498 renal; 4.11% (active) with CCRF-CEM leukemia; 15% in the assay on MOLT-4 leukemia; 4.22% (active) with SR leukemia; -15% (active) in the assay on RPMI-8226 leukemia. In addition, the growth in the assay with OVCAR-8 ovarian was 8.16% (active); in the assay on OVCAR-5 ovarian, 96.1%; in the assay with OVCAR-4 ovarian, -83% (active); with IGROV1 ovarian, 63.3%; in the assay with HS 578T breast, 78.6%; with NCI/ADR-RES ovarian, 14.7%.
Regarding `CC[C@H](Nc1ncnc(N)c1C(N)=O)c1nc2cccc(NCc3ccc(C(=O)NO)cc3)c2c(=O)n1-c1ccccc1`, the growth in the assay on SK-MEL-2 melanoma was 82.8%; in the assay on EKVX NSCLC, 99.7%; in the assay with SN12C renal, 81.5%; with UO-31 renal, 71.8%; with TK-10 renal, 69.9%; in the assay with ACHN renal, 91%. Also, the growth with CAKI-1 renal is 93.2%; in the assay on A498 renal it was 90.8%; with CCRF-CEM leukemia, 33%; with MOLT-4 leukemia, 67.8%; in the assay on SR leukemia it was 12%; in the assay on RPMI-8226 leukemia it was 51%. Moreover, the growth was 69.4% in the assay with OVCAR-8 ovarian; 95.5% with OVCAR-5 ovarian; 99% in the assay with OVCAR-4 ovarian; 71% in the assay with IGROV1 ovarian; 73.1% with OVCAR-3 ovarian; 69.7% in the assay with HS 578T breast. The growth with NCI/ADR-RES ovarian was 106%.
For `COc1ccc(-c2cc(-c3cccnc3)nc3sc4c(=O)n(-c5ccc(C)cc5)cnc4c23)cc1OC`, the growth in the assay with SK-MEL-2 melanoma is 108%; with EKVX NSCLC, 86.4%; with SN12C renal, 92.2%; in the assay on UO-31 renal, 82%; in the assay with TK-10 renal, 111%; in the assay on ACHN renal, 88.1%. Moreover, the growth in the assay with CAKI-1 renal was 76.3%; in the assay with A498 renal, 91%; in the assay with CCRF-CEM leukemia, 105%; in the assay on MOLT-4 leukemia, 97.4%; in the assay on SR leukemia, 96.1%; in the assay on RPMI-8226 leukemia, 97.6%. Also, the growth was 101% in the assay on OVCAR-8 ovarian; 86.7% with OVCAR-5 ovarian; 92.3% in the assay on OVCAR-4 ovarian; 106% in the assay on IGROV1 ovarian; 98.8% in the assay on OVCAR-3 ovarian; 87.2% in the assay with HS 578T breast. Further, the growth in the assay on NCI/ADR-RES ovarian was 103%.
Consider `CCCCCCCCCC(=O)Oc1ccc(/C(=C(/C)Cc2cccc(OC)c2)c2ccc(OCCN(C)C)cc2)cc1`, for which the growth with SK-MEL-2 melanoma was 107%; in the assay with EKVX NSCLC, 94.7%; in the assay on SN12C renal it was 99.2%; with UO-31 renal, 92.5%; in the assay with TK-10 renal, 109%; in the assay with ACHN renal, 110%. Also, the growth was 102% in the assay on CAKI-1 renal; 95.8% in the assay on A498 renal; 103% in the assay with CCRF-CEM leukemia; 115% in the assay on MOLT-4 leukemia; 106% in the assay on SR leukemia; 106% with RPMI-8226 leukemia. Besides, the growth is 108% in the assay on OVCAR-8 ovarian; 101% in the assay with OVCAR-5 ovarian; 115% with OVCAR-4 ovarian; 113% in the assay on SK-OV-3 ovarian; 110% with IGROV1 ovarian; 108% with HS 578T breast. Besides, the growth with NCI/ADR-RES ovarian was 98.4%.
As to `C=C1C(=O)O[C@H]2[C@H]1CC/C(Cn1cc(Cc3c[nH]c4ccccc34)nn1)=C\CC[C@@]1(C)O[C@@H]21`, the growth with SK-MEL-2 melanoma is 51.2%; in the assay on EKVX NSCLC, 53.6%; in the assay on SN12C renal, 39.4%; in the assay on UO-31 renal it was -71.1% (active); in the assay on TK-10 renal, 14.7%; in the assay with ACHN renal, -36.1% (active). For the same molecule, the growth with CAKI-1 renal is 31.7%; in the assay with A498 renal, 64.3%; with CCRF-CEM leukemia, -17.1% (active); in the assay on MOLT-4 leukemia, -1.1% (active); in the assay with SR leukemia, -5.78% (active); in the assay with RPMI-8226 leukemia it was -26% (active). Moreover, the growth in the assay with OVCAR-8 ovarian is 0.832% (active); in the assay on OVCAR-4 ovarian, 43.8%; with SK-OV-3 ovarian it was 97.1%; in the assay on IGROV1 ovarian, 40.2%; in the assay on OVCAR-3 ovarian, -28.3% (active); in the assay on HS 578T breast, 73.5%. Further, the growth in the assay with NCI/ADR-RES ovarian is 85.8%.

The record behind these values is PubChem BioAssay (NCI).
